This excerpt belongs to a sample that is enriched for hits.
Pf Dd2 growth: blocks in vitro growth of P. falciparum Dd2; 120,000 tested, 4.3% active; Potency, µM (doses to about 28.9 µM), inactives show at the highest dose activity, negative = inhibition, hits mostly inhibitors; P. falciparum Dd2 growth, SYBR Green, 72 h; active = well fitted inhibition curve with a large enough effect;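 also: plate controls were DMSO vehicle for no effect and reference drug for full effect; nearly all actives have a fitted effect of over 65% in size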
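Readout: SYBR Green fluorescence, 485 nm excitation, 535 nm emission, after ~16 h lysis at 37C. Before that, Dd2-infected red cells (2.5% hematocrit) grew 72 h with compound, 29 uM top final concentration.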
The depositor's hits bear a star; i = inactive; [ ] = another dose, or the depositor's remark. Potency is read from the fitted curve at half-maximal effect.

SMILES	Pf Dd2 growth
COc1ccc(C2(C(=O)N(C)Cc3ccc(F)cc3)CCOCC2)cc1	3%
CN1C(=O)C(CC(=O)NCC2CCN(Cc3ccc(F)cc3)CC2)=C2CCCCC21 (configuration not stated)	5µM*
Cc1nc(CN2C(=O)OC3(CCN(C(=O)Cc4ccccc4)CC3)C2(C)c2ccccc2)cs1 (configuration not stated)	-1%
COc1ccccc1C(=O)NC[C@H]1Cn2c(-c3ccc4c(c3)OCCO4)cnc2CO1	-1%[44.1 µM]
Cc1noc(C)c1CC(=O)N1CCC(CCOc2ccccc2F)C1 (configuration not stated)	-15%
Cc1ncoc1C(=O)N1CCCC(c2nnnn2C)C1 (configuration not stated)	16%
COc1cc(NC(=O)C2CCN(S(=O)(=O)c3c(C)noc3/C=C/c3cccs3)CC2)cc(OC)c1	11µM*
Cc1ccc(Nc2c3c(nc4nncn24)CCC3)cc1	i
O=C(NC1CC1)c1cc(C2CC2)nc2onc(C3CCNCC3)c12	6%
CCN(CC)CCn1c(=N)n(CC(O)COc2ccccc2C)c2ccccc21 (configuration not stated)	1.3µM*
Cc1ccc(C(=O)N2CCC3(Cc4ccccc4NC3=O)C2)cc1 (configuration not stated)	i
COc1cccc(CN2C(=O)OC3(CCN(C(=O)Cc4cccc(F)c4)CC3)C2(C)c2cccnc2)c1 (configuration not stated)	i
CCOC(=O)c1ccc(NC(=O)c2oc(=O)c3ccccc3c2-c2ccccc2)cc1	24%
CN(C)C(=O)c1ccn2cncc2c1	38%[44.1 µM]
COc1cc2ncnc(N3CC4CCC(C3)N4CC(F)(F)F)c2cc1OC	-24%
CN1CCOc2c(C(=O)NCCc3cnc[nH]3)cc(-c3ccccc3F)cc21	i
COC1CCC(C(=O)N2CC(CNc3ccccc3)C3(C2)CN(c2ccccc2)C3)CC1 (configuration not stated)	-9%[44.1 µM]
O=C(COc1ccccc1)NCC(=O)N1CCCCCNC(=O)CC1c1ccccc1 (configuration not stated)	-17%
O=C(c1ccc(C(F)(F)F)cc1)N1CCC2(C1)C(=O)N(Cc1ccccc1)c1ccccc12 (configuration not stated)	-15%
CCCN(CC1CCOC1)C(=O)NCc1ccc(F)cc1 (configuration not stated)	13%[5.79 µM]
O=C1COc2ccc(-c3ccncc3)nc2CN1Cc1ccccc1	i
CC(=O)N1CC[C@H](c2nc3ccc(C(F)(F)F)cc3[nH]2)C1	27%[44.1 µM]
Cc1cc(C)c(NC(=O)Nc2ccc3snnc3c2)c(C)c1	i
COc1ccc(-c2nc(S(=O)(=O)c3ccccc3)c(N3CCC(C)CC3)o2)cc1	31%
Cc1ccc(C(=O)N2CCC(N3CC(OCC4CC4)C34CCCCC4)CC2)cn1 (configuration not stated)	-5%
SMILES	Pf Dd2 growth
Cc1ccc(F)cc1S(=O)(=O)N1CCC(CC(=O)NCc2ccccc2)C1 (configuration not stated)	i
COc1ccc([C@@H](NC(=O)c2ccc3nccn3c2)C2CC(O)C2)cn1 (some centres not stated)	-9%
Cc1cc(CN2C[C@@H](CO)[C@H](NC(=O)c3ccccc3)C2)n(C)n1	35%
CCc1cccc2c(C(CC(=O)NCCc3ccccc3)c3cccc4c3OCO4)c[nH]c12 (configuration not stated)	i
Cc1ccc(CN2CCN(C(=O)C3Cn4cccc4C(=O)N3Cc3cccnc3)CC2)cc1 (configuration not stated)	13µM*
COc1ccc(Cl)cc1-c1ccc2c(c1)C(=O)N1C[C@H](O)C[C@H]1C(=O)N2	-5%[44.1 µM]
CC(C)c1ccc(NC(=O)O[C@@H]2CO[C@H]3[C@@H]2OC[C@@H]3NS(=O)(=O)c2cccs2)cc1	2.2µM*
COCCN(C)C[C@H]1C[C@H](CO)CN(C(=O)c2[nH]nc(-c3ccccc3)c2C)C1	-23%
Cc1c(CN2CCC(O)(c3ccccc3)[C@H](N3CCCC3)C2)cnn1C (some centres not stated)	0.45µM*
N#Cc1ccc(O[C@@H]2CCOC[C@H]2NC(=O)CCCn2cncn2)cc1	2%
CC(C)(C)c1ccc(C(=O)N[C@H]2CC(C)(C)[C@@H]3C[C@@](C)(O)CC[C@]23CCC(=O)N2CCCC2)cc1	-18%
CC(=O)Nc1ccc(CNC[C@H]2Cn3c(-c4ccc(F)cc4)cnc3CO2)cc1	-41%[44.1 µM]
CC(=O)N1CCC(N2C[C@H](O)C[C@H]2c2nc(-c3cccc(C)c3)no2)CC1	i
O=C(NC1CCN(c2cc(-c3cccs3)[nH]n2)C1)c1ccncc1 (configuration not stated)	i
O=C1CCN(C2CCCCC2)CCOCCN1	-26%
CC(C)c1ccc(NC(=O)Cn2c(=O)n(CCc3ccccc3)c(=O)c3ccccc32)cc1	14%
COc1ccc(C(=O)NCC(=O)N2CCCCCCNC(=O)CC2c2ccccc2)c(OC)n1 (configuration not stated)	8.9µM*
CC(C)(C)CC(=O)NC[C@H]1OC[C@@H](NCc2ncc[nH]2)[C@@H]1O	5%[44.1 µM]
COCCOCC(=O)NCCc1noc(-c2ccccc2)n1	-6%
CS(=O)(=O)N1CCC(OC2CCN(C(=O)Nc3cccc(F)c3)CC2)CC1	i
CN1CCN(Cc2cn3c(=O)n(C)cc(-c4cccc(N(C)C)c4)c3n2)CC1	-4%[44.1 µM]
CCc1c(C(=O)N[C@@H]2COCC[C@H]2OCc2ccccn2)csc1C	-18%
CNC(=O)[C@@H]1C[C@H](Oc2ccccc2)CN1C(=O)c1ccc(Cn2nc(C)cc2C)o1	-9%
Cc1noc(C)c1Cc1ccc(C(=O)NC2CCc3n[nH]c(=O)n3CC2)o1 (configuration not stated)	2%
COc1cccc(-c2noc(N3CCCC3)n2)c1OC	-5%
SMILES	Pf Dd2 growth
COCC(=O)N[C@H]1C[C@H]2C(=O)NC[C@@H](CCC(=O)N3CCc4ccccc43)N2C1	23%[44.1 µM]
COc1ccc(/C=C/C(=O)Nc2ccc(C)cc2)cc1	-29%
Cc1ccc(-c2cc3c(=O)n(CCNC(=O)c4ccccc4F)ccn3n2)cc1C	i
FC(F)(F)c1ccc2nc([C@H]3CCN(CC4CC4)C3)[nH]c2c1	13µM*
COc1ccc(CNC(=O)c2cc3c(-c4ccc(Cl)cc4)nn(C)c3s2)cc1	-16%
O=C(CCc1nc2ccccc2s1)N1CCC(c2noc(-c3ccccc3)n2)C1 (configuration not stated)	-7%[5.79 µM]
COC(=O)c1ccc2nc(C[C@@H]3C[C@@H](C(C)C)[C@H](CNC4CCN(C)CC4)C=C3C)[nH]c2c1	3.2µM*
COc1cc(C2c3c(oc4ccc(C)cc4c3=O)C(=O)N2Cc2ccc(F)cc2)ccc1O (configuration not stated)	-5%
CCOC(=O)c1c(NC(=O)c2ccccc2C)sc2c1CCCC2	2%
CN(C)S(=O)(=O)NCC(=O)N1CCCCCNC(=O)CC1c1ccccc1 (configuration not stated)	37%
CCCN(CCC)C(=O)CC1=CSC2=NC(CC)=C(C(=O)OC)C(c3cccc(F)c3)N12 (configuration not stated)	2.2µM*
C[C@]1(CO)[C@H]2Cc3sc(NC(=O)c4ccc(F)cc4)nc3[C@@H](CC(=O)NC3CCCCC3)[C@]2(C)CC[C@H]1O	-10%
Cc1noc(C)c1-c1cc2cc(CO)oc2c(NCCN2CCOCC2)n1	i
